Assay results: PubChem BioAssay (Tox21)
Records with an inconclusive call do not appear. Calls of active or inactive are those of the source. Unless noted, the call rests on the fitted dose curve; in most records, active means well fitted curve in the direction sought with a large enough effect in the repeat runs; inconclusive means weak or mixed curves; inactive means no such curve, though single readings can be large; an effect the other way counts as inactive or inconclusive.

What was measured:
[1] = qHTS assay to identify aromatase inhibitors - cell viability counter screen (AID 743084);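 further: cells stimulated with testosterone during compound exposure; nearly all actives have a fitted effect of over 55% in size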
[2] = molecular target: Aryl hydrocarbon receptor (Homo sapiens) (UniProt P35869); assay: qHTS assay to identify small molecule that activate the aryl hydrocarbon receptor (AhR) signaling pathway (AID 743085); further: nearly all actives have a fitted effect of over 15% in size; further: potency means the concentration at half of the fitted maximal effect;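 on activation: HG2L7.5c1 human HepG2 liver cells with stably integrated DRE-driven firefly reporter; series mostly up to about 70 µM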
Chain of Aryl hydrocarbon receptor (Homo sapiens) (P35869 whole entry, looked up): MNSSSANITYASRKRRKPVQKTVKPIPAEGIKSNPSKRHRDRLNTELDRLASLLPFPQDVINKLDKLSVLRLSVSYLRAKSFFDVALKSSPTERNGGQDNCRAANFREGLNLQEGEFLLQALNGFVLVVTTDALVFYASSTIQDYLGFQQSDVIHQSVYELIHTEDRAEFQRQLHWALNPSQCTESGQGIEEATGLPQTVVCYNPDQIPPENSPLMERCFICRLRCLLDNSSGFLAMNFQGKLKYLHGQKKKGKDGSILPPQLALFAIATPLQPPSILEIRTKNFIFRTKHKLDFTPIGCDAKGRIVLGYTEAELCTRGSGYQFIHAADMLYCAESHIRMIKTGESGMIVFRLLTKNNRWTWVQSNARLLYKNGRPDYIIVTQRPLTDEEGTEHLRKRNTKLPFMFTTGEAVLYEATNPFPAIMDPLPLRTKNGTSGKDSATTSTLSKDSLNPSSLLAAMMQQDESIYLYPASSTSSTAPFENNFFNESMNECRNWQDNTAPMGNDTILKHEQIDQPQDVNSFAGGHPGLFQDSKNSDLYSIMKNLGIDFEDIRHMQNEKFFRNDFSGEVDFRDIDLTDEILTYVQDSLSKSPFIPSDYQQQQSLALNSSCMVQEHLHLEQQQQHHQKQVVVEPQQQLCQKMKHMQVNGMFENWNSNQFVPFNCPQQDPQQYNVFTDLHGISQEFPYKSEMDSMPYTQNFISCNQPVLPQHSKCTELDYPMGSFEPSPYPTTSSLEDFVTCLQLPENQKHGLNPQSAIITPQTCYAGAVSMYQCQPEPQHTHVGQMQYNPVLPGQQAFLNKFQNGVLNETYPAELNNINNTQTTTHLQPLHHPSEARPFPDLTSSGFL
How it was run: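 Cell line HG2L7.5c1 (human hepatoma, 20× DRE-luc). Plated, 5 h 37C, compound/DMSO added, 24 h 37C. CellTiter-Fluor 30 min 37C → fluorescence; then ONE-Glo 30 min RT → luminescence.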

[3] = qHTS assay to identify small molecule that activate the aryl hydrocarbon receptor (AhR) signaling pathway - cell viability counter screen (AID 743086);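 further: HepG2 liver cells carrying the AhR DRE luciferase reporter; series mostly up to about 70 µM; nearly all actives have a fitted effect of over 45% in size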
How it was run: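 Cytotoxicity counter screen: CellTiter-Fluor signal (30 min, 37 C) in 4000 HepG2 cells/well carrying the DRE-luciferase reporter, following 24 h compound exposure at 37 C.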

[4] = molecular target: Peroxisome proliferator-activated receptor gamma (Homo sapiens) (UniProt P37231); assay: qHTS assay to identify small molecule antagonists of the peroxisome proliferator-activated receptor gamma (PPARg) signaling pathway (AID 743191; calls by dose curve; further: series mostly up to about 63 µM; nearly all actives have a fitted effect of over 30% in size)
Chain of Peroxisome proliferator-activated receptor gamma (Homo sapiens) (P37231 whole entry, looked up): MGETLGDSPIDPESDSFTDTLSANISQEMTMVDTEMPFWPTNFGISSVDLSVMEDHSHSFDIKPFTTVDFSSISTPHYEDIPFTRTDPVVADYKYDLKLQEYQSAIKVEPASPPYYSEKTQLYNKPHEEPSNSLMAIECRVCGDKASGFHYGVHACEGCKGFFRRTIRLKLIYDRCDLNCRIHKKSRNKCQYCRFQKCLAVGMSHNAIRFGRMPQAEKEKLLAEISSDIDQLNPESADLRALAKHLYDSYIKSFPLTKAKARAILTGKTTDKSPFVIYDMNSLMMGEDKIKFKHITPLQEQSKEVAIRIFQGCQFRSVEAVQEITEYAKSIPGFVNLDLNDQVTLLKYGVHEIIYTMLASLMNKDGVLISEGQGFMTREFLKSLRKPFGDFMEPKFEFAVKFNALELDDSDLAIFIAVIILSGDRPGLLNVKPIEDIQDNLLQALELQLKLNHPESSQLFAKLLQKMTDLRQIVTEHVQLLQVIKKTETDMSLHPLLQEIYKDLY
How it was run: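 Beta-lactamase reporter under UAS control in HEK293H PPARg-bla cells; compound treatment 17 h at 37C. Read-out: fluorescence intensity after 1 h room-temperature incubation with LiveBLAzer B/G FRET substrate.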

[5] = qHTS assay to identify small molecule antagonists of the peroxisome proliferator-activated receptor gamma (PPARg) signaling pathway - cell viability counter screen (AID 743194); further: nearly all actives have a fitted effect of over 55% in size
How it was run: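 Viability was measured as CellTiter-Glo luminescence in GeneBLAzer PPARg UAS-bla HEK293H cells. These cells had been exposed 17 h at 37 C to compounds together with rosiglitazone at 50 nM final, with the beta-lactamase readout taken in the same wells.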

[6] = qHTS assay for small molecule agonists of the antioxidant response element (ARE) signaling pathway (AID 743202; active means well fitted activation curve with a large enough effect in the signal ratio in the repeat runs, not every such curve was filed as active; the % refers to the signal ratio)
How it was run: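 An ARE-responsive beta-lactamase gene stably integrated in HepG2 cells serves as reporter. After 5 h plating and 16 h compound incubation at 37 C, fluorescence of the B/G FRET substrate was measured.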

[7] = qHTS assay for small molecule agonists of the antioxidant response element (ARE) signaling pathway - cell viability counter screen (AID 743203; calls by dose curve; further: nearly all actives have a fitted effect of over 55% in size)
How it was run: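 ARE-bla HepG2 cells were plated, rested 5 h at 37C/5% CO2, then exposed to compounds in DMSO for 16 h. Viability was read as CellTiter-Glo luminescence after 30 min at room temperature, in the same wells as the ARE screen.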

[8] = qHTS assay for small molecule activators of the heat shock response signaling pathway - cell viability counter screen (AID 743209); further: nearly all actives have a fitted effect of over 50% in size
How it was run: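 HSE-bla HeLa cells plated overnight, then exposed to Tox21 compounds (23 nL in DMSO) for 5 h at 37 C. After the bla reporter read, CellTiter-Glo was added in the same wells and luminescence read after 30 min at room temperature.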

[9] = qHTS assay to identify small molecule agonists of the peroxisome proliferator-activated receptor delta (PPARd) signaling pathway - cell viability counter screen (AID 743211); further: nearly all actives have a fitted effect of over 55% in size
How it was run: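 HEK293H PPARd-bla, 3000 cells/well; 5 h preincubation 37C/5% CO2; cpd in DMSO, 17 h 37C; B/G FRET substrate 2 h RT; CellTiter-Glo 30 min RT, luminescence.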

[10] = molecular target: Peroxisome proliferator-activated receptor delta (Homo sapiens) (UniProt Q03181); assay: qHTS assay to identify small molecule agonists of the peroxisome proliferator-activated receptor delta (PPARd) signaling pathway (AID 743212; calls by dose curve)
Chain of Peroxisome proliferator-activated receptor delta (Homo sapiens) (Q03181 whole entry, looked up): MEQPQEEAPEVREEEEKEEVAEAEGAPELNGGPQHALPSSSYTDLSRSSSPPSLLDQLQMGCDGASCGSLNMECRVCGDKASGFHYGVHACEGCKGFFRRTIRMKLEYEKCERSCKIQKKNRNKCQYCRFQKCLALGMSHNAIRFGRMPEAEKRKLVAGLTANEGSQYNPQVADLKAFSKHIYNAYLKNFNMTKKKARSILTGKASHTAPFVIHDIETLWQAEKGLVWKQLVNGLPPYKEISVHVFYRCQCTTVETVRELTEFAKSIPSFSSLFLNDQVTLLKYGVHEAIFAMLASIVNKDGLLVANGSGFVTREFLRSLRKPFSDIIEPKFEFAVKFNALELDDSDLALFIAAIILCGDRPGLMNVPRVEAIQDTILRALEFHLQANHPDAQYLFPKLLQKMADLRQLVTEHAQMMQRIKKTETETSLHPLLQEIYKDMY
How it was run: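 HEK293H UAS-bla reporter cells, human PPARd system; compounds delivered in DMSO after 5 h plating, then at 37 C. Beta-lactamase FRET read, 2 h RT substrate step.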

[11] = qHTS assay to identify small molecule antagonists of the peroxisome proliferator-activated receptor delta (PPARd) signaling pathway - cell viability counter screen (AID 743213); further: nearly all actives have a fitted effect of over 50% in size
How it was run: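 Cytotoxicity counter screen: CellTiter-Glo luminescence read 30 min after addition, in the same wells as the reporter assay. There, PPARd UAS-bla HEK293H cells (3000/well) were treated 17 h at 37 C with compound and 300 nM L165041.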

[12] = molecular target: Peroxisome proliferator-activated receptor delta (Homo sapiens) (UniProt Q03181); assay: qHTS assay to identify small molecule antagonists of the peroxisome proliferator-activated receptor delta (PPARd) signaling pathway (AID 743215; active means well fitted inhibition curve with a large enough effect in the signal ratio in the repeat runs, not every such curve was filed as active; the % refers to the signal ratio;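 further: cells stimulated with agonist L165041 at 300 nM final during compound exposure; series mostly up to about 62 µM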)
How it was run: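 PPARd-bla HEK293H cells (UAS-bla reporter) preincubated 5 h, then given compound plus 300 nM final L165041 agonist for 17 h at 37 C. Beta-lactamase activity read by LiveBLAzer B/G FRET substrate fluorescence after 2 h at room temperature.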

[13] = qHTS assay to identify small molecule antagonists of the farnesoid-X-receptor (FXR) signaling pathway - cell viability counter screen (AID 743221; active means well fitted cell-killing curve with a large enough effect in the repeat runs, not every such curve was filed as active; further: nearly all actives have a fitted effect of over 50% in size)
How it was run: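 Luminescence from CellTiter-Glo measures cytotoxicity in GeneBLAzer FXR-UAS-bla HEK 293T cells. Cells were exposed to compounds with 50 uM chenodeoxycholic acid (final) for 16 h at 37 C, in wells also used for the reporter readout.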

[14] = qHTS assay for small molecule activators of the heat shock response signaling pathway (AID 743210; active means well fitted activation curve with a large enough effect in the signal ratio in the repeat runs, with a control signal flat, not every such curve was filed as active; the % refers to the signal ratio;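 further: HeLa cells with beta-lactamase reporter driven by heat shock elements; series mostly up to about 63 µM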)
How it was run: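 In HSE-bla HeLa cells, 5 h compound incubation (37 C) precedes addition of LiveBLAzer B/G substrate; after 2.5 h at room temperature, fluorescence intensity indicates reporter induction.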

[15] = molecular target: Bile acid receptor (Homo sapiens) (UniProt Q96RI1); assay: qHTS assay to identify small molecule antagonists of the farnesoid-X-receptor (FXR) signaling pathway (AID 743217; active means well fitted inhibition curve with a large enough effect in the signal ratio in the repeat runs, not every such curve was filed as active; the % refers to the signal ratio)
Chain of Bile acid receptor (Homo sapiens) (Q96RI1 whole entry, looked up): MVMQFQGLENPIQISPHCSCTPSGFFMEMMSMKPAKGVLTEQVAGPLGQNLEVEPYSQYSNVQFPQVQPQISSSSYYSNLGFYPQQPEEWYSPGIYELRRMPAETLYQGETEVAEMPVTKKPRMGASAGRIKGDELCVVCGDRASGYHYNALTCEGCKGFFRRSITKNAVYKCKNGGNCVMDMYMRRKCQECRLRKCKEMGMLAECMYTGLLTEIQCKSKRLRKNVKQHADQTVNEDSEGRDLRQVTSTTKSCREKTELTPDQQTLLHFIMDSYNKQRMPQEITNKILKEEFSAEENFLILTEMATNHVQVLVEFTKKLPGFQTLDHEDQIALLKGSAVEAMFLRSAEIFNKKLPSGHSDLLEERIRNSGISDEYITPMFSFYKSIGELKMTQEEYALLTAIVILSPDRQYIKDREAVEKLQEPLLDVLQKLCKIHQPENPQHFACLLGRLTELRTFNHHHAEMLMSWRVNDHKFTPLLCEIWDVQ
How it was run: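 FXR-UAS-bla HEK 293T cells (beta-lactamase reporter) given compound plus chenodeoxycholic acid (50 uM final), 16 h at 37C. LiveBLAzer B/G FRET substrate added for 2 h at room temperature; fluorescence read.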

[16] = qHTS assay to identify small molecule agonists of the farnesoid-X-receptor (FXR) signaling pathway - cell viability counter screen (AID 743218); further: nearly all actives have a fitted effect of over 45% in size
How it was run: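 FXR-UAS-bla HEK 293T cells exposed to compounds for 16 h at 37C. Cytotoxicity read in the same wells by CellTiter-Glo luminescence after 30 min at room temperature, following the beta-lactamase FRET read.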

[17] = molecular target: Bile acid receptor (Homo sapiens) (UniProt Q96RI1); assay: qHTS assay to identify small molecule agonists of the farnesoid-X-receptor (FXR) signaling pathway (AID 743220; active means well fitted activation curve with a large enough effect in the signal ratio in the repeat runs, not every such curve was filed as active; the % refers to the signal ratio)
How it was run: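 Beta-lactamase reporter under UAS control in GeneBLAzer FXR HEK 293T cells (5000/well) measured with LiveBLAzer FRET substrate after 2 h at room temperature. Compound exposure lasted 16 h at 37C.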

[18] = molecular target: Vitamin D3 receptor (Homo sapiens) (UniProt P11473); assay: qHTS assay to identify small molecule agonists of the vitamin D receptor (VDR) signaling pathway (AID 743222; calls by dose curve)
Chain of Vitamin D3 receptor (Homo sapiens) (P11473 whole entry, looked up): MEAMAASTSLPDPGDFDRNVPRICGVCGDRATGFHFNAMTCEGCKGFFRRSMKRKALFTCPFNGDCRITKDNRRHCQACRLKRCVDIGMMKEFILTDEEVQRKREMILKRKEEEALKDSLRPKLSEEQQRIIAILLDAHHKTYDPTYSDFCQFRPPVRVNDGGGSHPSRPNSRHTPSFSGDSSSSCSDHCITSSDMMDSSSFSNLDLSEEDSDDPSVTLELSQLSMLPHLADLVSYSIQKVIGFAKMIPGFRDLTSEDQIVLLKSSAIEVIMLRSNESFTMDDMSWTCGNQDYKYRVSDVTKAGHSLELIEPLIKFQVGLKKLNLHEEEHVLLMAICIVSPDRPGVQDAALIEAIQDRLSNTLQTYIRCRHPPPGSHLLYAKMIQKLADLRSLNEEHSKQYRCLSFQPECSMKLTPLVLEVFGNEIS
How it was run: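 VDR-bla cells plated 4 h at 37 C, then exposed to compounds for 16 h at 37 C. Beta-lactamase reporter activity measured by fluorescence after 2 h room-temperature loading with LiveBLAzer B/G FRET substrate.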

[19] = molecular target: Vitamin D3 receptor (Homo sapiens) (UniProt P11473); assay: qHTS assay to identify small molecule antagonists of the vitamin D receptor (VDR) signaling pathway (AID 743223; active means well fitted inhibition curve with a large enough effect in the signal ratio in the repeat runs, not every such curve was filed as active; the % refers to the signal ratio)
How it was run: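 Antagonist mode uses 1alpha,25-dihydroxyvitamin D3 at 3 nM final as stimulus. VDR-bla cells receive compounds in DMSO, incubate 16 h at 37C, then a beta-lactamase FRET substrate for 2 h at room temperature before fluorescence measurement.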

Measured: Potency

CC(C)Cc1ccc(C(C)C(=O)O)cc1 (configuration not stated)
not listed: [14] | [15] | [16] | [17] | [18] | [19]
inactive: all other assays above

CC(=O)c1ccc(S(=O)(=O)NC(=O)NC2CCCCC2)cc1
not listed: [13]
inactive: all other assays above

Cn1cnc2c1c(=O)[nH]c(=O)n2C
inactive: all assays above

COc1cc(C=O)ccc1O
not listed: [14] | [16]
inactive: all other assays above

COCCOCCOC
not listed: [6] | [14]
inactive: all other assays above

CCCCOCCOCCOC(C)=O
not listed: [6] | [15] | [16] | [17]
inactive: all other assays above

N[C@@H](Cc1c[nH]c2ccccc12)C(=O)O
active: [2] 30.7 µM
not listed: [15] | [17]
inactive: all other assays above

CC(=O)CCC(C)C
not listed: [6] | [18] | [19]
inactive: all other assays above
